Assay [1] deals with Single-stranded DNA cytosine deaminase (Homo sapiens) (UniProt Q9GZX7). As to the kind of experiment: Validation qHTS assay for inhibitors of Activation Induced Cytidine Deaminase (AID): AID signal (AID 1347429). Note: potency is the fitted concentration of half-maximal effect. In short, it runs like this: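 In this coupled qHTS, AID deaminates a FRET-labelled ssDNA substrate in the presence of UDG over 4 hr at room temperature. Compounds span up to 114 uM final.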

Assay [2] is described as follows: Primary qHTS for inhibitors of La Crosse Virus (LACV) - induced cell death in SH-SY5Y cells (AID 1508616).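 Note: top concentration of the series differs between compounds; higher means more rescue of cells from virus-induced death.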 In outline: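 Readout was luminescence from ATPLite 1step added after a 6-day LACV infection (0.01 MOI) of SH-SY5Y cells that had received pin-transferred compound 24 hr after seeding.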
For orientation: Quantitative high-throughput screening tests each substance at several concentrations.

Assay [3] in a line: Validation qHTS assay for inhibitors of Activation Induced Cytidine Deaminase (AID): UDG Counterscreen signal (AID 1347427). In outline: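 Counterscreen read of UDG activity (2 U/mL, 4/3x) in the FRET deamination format with AID (1 uM, 4/3x), DJC20/DJC23 substrates (250 nM, 4x), 4 h at room temperature. NaOH stop, fluorescence at 560 ex/665 em.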

Results on 35 compounds are retold here after PubChem BioAssay (NCATS).

Records with an inconclusive call do not appear. A call without a number means that no potency is given here. The source made the active and inactive calls. Calls come from the whole dose curve; as a rule, active = well fitted curve in the direction sought with a large enough effect; inconclusive = small, poorly fitted or top-dose-only effect, or another doubt; inactive = no such curve, though single readings can be large; an effect the other way counts as inactive or inconclusive.

Chain of Single-stranded DNA cytosine deaminase (Homo sapiens) (Q9GZX7 whole entry, looked up): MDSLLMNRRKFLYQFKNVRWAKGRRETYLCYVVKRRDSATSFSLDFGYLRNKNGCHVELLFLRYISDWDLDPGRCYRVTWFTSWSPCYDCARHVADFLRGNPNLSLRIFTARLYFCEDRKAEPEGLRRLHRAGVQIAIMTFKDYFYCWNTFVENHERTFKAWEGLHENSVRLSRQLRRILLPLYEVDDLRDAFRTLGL

In the case of `COC1=C(OC)C(=O)c2ccccc2C1=O`, the Potency in assay [1] was 50.1 µM (active). Further, the Potency result in assay [2] is “inactive”.
`CN1CCc2cccc3c2C1Cc1ccc(O)c(O)c1-3` (stereo not given): the Potency entry in assay [1] and in assay [2] was “inactive” throughout.
In the case of `NC[C@@H]1O[C@H](C23CC4CC(CC(C4)C2)C3)Cc2c1ccc(O)c2O`, the Potency entry in assay [3], in assay [1] and in assay [2] was “inactive” throughout.
With `Nc1ncnc2c1c(I)cn2[C@@H]1C[C@H](N)[C@@H](O)[C@H]1O`, the Potency result in assay [3], in assay [1] and in assay [2] was “inactive” in each case.
Take `CCCC1(C)C(C#N)(C#N)C1(C#N)C#N`: the Potency entry in assay [1] is “inactive”.
With `N.N.O=C(O)C1(C(=O)O)CCC1.[Pt]`, the Potency entry in assay [1] and in assay [2] was “inactive” throughout.
For `Cc1ccccc1CNc1ncnc2c1ncn2C1OC(CO)C(O)C1O` (stereo not given), the Potency result in assay [3] and in assay [2] was “inactive” each time.
With `O=C(O)CC1CCCc2ccccc2C1O` (stereo not given), the Potency result in assay [2] was “inactive”.
Take `CN=c1nc(-c2ccccc2)n(-c2ccccc2)s1`: in assay [2], the Potency result is “inactive”.
Regarding `CC[C@@H](C)[C@H]1O[C@]2(CC[C@H]1C)C[C@@H]1C[C@@H](CC=C(C)[C@@H](O[C@H]3C[C@H](OC)[C@@H](O[C@H]4C[C@H](OC)[C@@H](O)[C@H](C)O4)[C@H](C)O3)[C@@H](C)C=CC=C3CO[C@@H]4[C@H](O)C(C)=C[C@@H](C(=O)O1)[C@]34O)O2`, the Potency result in assay [3] and in assay [2] was “inactive” in each case.
Turning to `C=CC(=O)c1ccc(CCCCCC)cc1`, the Potency result in assay [3] and in assay [2] was “inactive” in each case.
For the compound `CO/S(=N\S(=O)(=O)c1ccc(Cl)cc1)c1ccc([N+](=O)[O-])cc1` (stereo not given), the Potency result in assay [3], in assay [1] and in assay [2] was “inactive” throughout.
For `CC(C)NCC(O)COc1cccc2ccccc12` (stereo not given), the Potency entry in assay [2] is “inactive”.
`OCC1O[C@H](O)C(Cl)C(O)C1O` (stereo not given in full): the Potency result in assay [1] and in assay [2] was “inactive” throughout.
In the case of `N=C(N)SCCc1ccc(CCSC(=N)N)cc1`, the Potency result in assay [1] and in assay [2] was “inactive” in each case.
As to `COc1ccccc1N1CCN(CCCCNS(=O)(=O)c2cccc3c(N(C)C)cccc23)CC1`, the Potency result in assay [3] and in assay [2] was “inactive” each time.
Consider `OC[C@H]1O[C@@H](n2cnc3c(Nc4ccccc4)ncnc32)[C@H](O)[C@@H]1O`, for which the Potency entry in assay [3] and in assay [2] was “inactive” each time.
As to `CC(COc1ccc(/C=C/c2ccccc2)cc1)[N+](C)(C)C` (stereo not given), the Potency result in assay [3] and in assay [2] was “inactive” in each case.
As for `Cc1ccc(C(=O)O[C@H](C(=O)O)[C@@H](OC(=O)c2ccc(C)cc2)C(=O)O)cc1` (tested in a mixture with another compound), the Potency result in assay [3], in assay [1] and in assay [2] was “inactive” each time.
In the case of `NC(=S)NCCC[C@H](N)C(=O)O`, the Potency result in assay [3] and in assay [2] was “inactive” throughout.
For the compound `CC(C)Cc1ccc([C@H](C)C(=O)O)cc1`, the Potency result in assay [2] is “inactive”.
On to `O=C(O)/C=C/C(O)c1ccc(Cl)cc1` (stereo not given), for which the Potency result in assay [1] and in assay [2] was “inactive” in each case.
For `COc1cc2nc(N3CCN(C(=O)OCc4ccccc4)C(C(=O)NC(C)(C)C)C3)nc(N)c2cc1OC` (stereo not given), in assay [2], the Potency entry is “inactive”.
With `NC(CCCP(=O)(O)O)C(=O)O` (stereo not given), the Potency entry in assay [3], in assay [1] and in assay [2] was “inactive” each time.
For `CN1CCc2cc(O)c(O)cc2C(c2ccccc2)C1` (stereo not given), the Potency entry in assay [3] and in assay [2] was “inactive” each time.
Regarding `CCCCN1CCC(n2c(=O)[nH]c3ccccc32)CC1`, the Potency result in assay [3], in assay [1] and in assay [2] was “inactive” each time.
Turning to `NCCCCCCCCCCN`, the Potency entry in assay [3], in assay [1] and in assay [2] was “inactive” in each case.
With `C#CCN1C(C)=C(C(=O)OC)C(c2cccc([N+](=O)[O-])c2)C(C(=O)OCC)=C1C` (stereo not given), the Potency result in assay [1] and in assay [2] was “inactive” throughout.
Turning to `O=c1[nH]c2cc(Cl)c(Cl)cc2[nH]c1=O`, the Potency entry in assay [1] and in assay [2] was “inactive” throughout.
Consider `N#C/C(=C\c1c[nH]c2ccccc12)C(=O)c1ccc(O)c(O)c1`, for which the Potency result in assay [3] and in assay [2] was “inactive” in each case.
Regarding `CN1CCC[C@H]1c1cccnc1`, the Potency result in assay [1] and in assay [2] was “inactive” in each case.
For `O=C(O)c1cc(=O)c2ccccc2[nH]1`, the Potency result in assay [2] was “inactive”.
Regarding `NC(=O)C(=O)O`, the Potency entry in assay [3], in assay [1] and in assay [2] was “inactive” each time.
Take `CCCCCC(O)c1cccc(OCc2ccc3ccccc3n2)c1` (stereo not given): in assay [2], the Potency entry was “inactive”.
As to `COc1ccccc1N1CCN(CCN(C(=O)c2ccc(I)cc2)c2ccccn2)CC1`, the Potency entry in assay [1] and in assay [2] was “inactive” each time.
